# Screening results (PubChem)
# Sampled rows, rich in hits. Any-hit rate of the full collection: about 19%.
# HT1080 IDH1KD tx: kills HT-1080 cells with IDH1 knockdown. HT-1080 IDH1 knockdown viability, ATP luminescence, 48 h. Potency, µM (titrated, usually from 46.1 µM), inactives show at the highest dose activity, negative = toxicity, actives largely listed as cytotoxic. actives 2% (n = 360,000);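 also: potency is read from the fitted curve at half-maximal effect; 0% = DMSO wells and -100% = cell-free medium wells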
#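 In this qHTS, HT-1080 cells depleted of IDH1 are exposed for 48 h at 37 °C to compound titrations. Toxicity is scored from CellTiter-Glo luminescence, with DMSO as full viability and medium alone as none.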
# HT1080-NT tox: kills 2HG-producing HT-1080-NT fibrosarcoma cells; HT-1080-NT fibrosarcoma viability, CellTiter-Glo ATP luminescence, 48 h; Potency, µM (highest dose often 46.1 µM), without a hit: at the highest dose activity, negative = less viability, most hits filed as cytotoxic; actives 1.6% (n = 360,000); AID 686970;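 also: NT is the 2HG producing partner of a matched IDH1 knockdown line; potency is read from the fitted curve at half-maximal effect; 0% = DMSO-treated cells and -100% = media-only wells without cells; nearly all actives have a fitted effect of over 55% in size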
#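 Toxicity toward the 2HG-producing NT line was scored as %Activity, normalised to DMSO and no-cell wells, from CellTiter-Glo luminescence after 48 hours' treatment.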
# DT40 TDP1 no CPT: qHTS for Inhibitors of human tyrosyl-DNA phosphodiesterase 1 (TDP1): qHTS in cells in absence of CPT. DT40 Tdp1-/- hTDP1 cells, no CPT, ATP luminescence, 48 h. actives 15% (n = 420,000). Potency, µM (series often up to 46.2 µM), for the others: top-dose activity change, negative = growth inhibition, hits mostly inhibitors; also: potency is read from the fitted curve at half-maximal effect; nearly all actives have a fitted effect of over 55% in size
#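 A cellular qHTS used chicken DT40 cells lacking endogenous Tdp1 but carrying stably transfected human TDP1. Compounds were applied without camptothecin, and cell growth kinetics were judged by ATP-dependent luminescence after ≥48 hr.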
# TDP1 cell CPT: growth inhibition of DT40 Tdp1-/-;hTDP1 cells with camptothecin (screen for TDP1 inhibitors) | chicken DT40 Tdp1-/-;hTDP1 cells + 20 nM CPT, ATP luminescence, 48 h | Potency, µM (titrated, usually from 46.2 µM), inactives show top-dose activity change, negative = growth inhibition, actives largely listed as inhibitors | actives 12% (n = 420,000) | AID 686979; also: potency is read from the fitted curve at half-maximal effect; nearly all actives have a fitted effect of over 55% in size
#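 Chicken DT40 Tdp1-/- cells complemented with human TDP1, 400 cells/well, exposed to compounds plus 20 nM camptothecin for at least 48 h at 37 C; viability read as ATP content by CellTiter-Glo luminescence.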
# ELG1 repair inh: inhibitors of ELG1-dependent DNA repair in HEK293T cells; actives 2.3% (n = 330,000); HEK293T ELG1-luciferase reporter, luminescence, 16 h; DNA damage induced by 5-fluorouridine; Potency, µM (series often up to 46.1 µM), for inactives: at the highest dose activity change, negative = inhibition, most hits filed as inhibitors; also: potency is read from the fitted curve at half-maximal effect; nearly all actives have a fitted effect of over 55% in size
#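 Cells (2,000 per well) received 5-fluorouridine plus test compound or DMSO and were incubated 16 hr at 37 °C, 5% CO2. Luciferase activity was read by luminescence 30 min after ONE-Glo addition; signal suppression marked inhibition of damage-induced ELG1 function.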
# IL1B secr inh: inflammasome signaling inhibition, IL-1 beta readout; THP-1 LPS/ATP IL-1B secretion, AlphaLISA, 16 h; stronger effect = lower value; activity change, % at 57.5 µM; actives 4.7% (n = 360,000); AID 743279; in the data active = activity change below about -50%; inconclusive = mostly about -30% to -49%
#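 Secreted IL-1B measured by AlphaLISA bead assay after 16 h compound exposure of THP-1 cells; compounds (final up to 57.5 uM) added 1 h before LPS (250 ng/mL) and ATP (1.25 mM) stimulation; lower signal means less secretion.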
# Starred values were filed as active, the others as inactive; ? = inconclusive; . = no result shown; ! = a repeat was not active. Unless noted, calls follow the shape of the dose curve; as a rule, active = well fitted curve in the direction sought with a large enough effect; inconclusive = small, poorly fitted or top-dose-only effect, or another doubt; inactive = no such curve, though single readings can be large; an effect the other way counts as inactive or inconclusive. Unless noted, % is scaled to controls: 0 for no effect and ±100 for the full control effect.
SMILES,HT1080 IDH1KD tx,HT1080-NT tox,DT40 TDP1 no CPT,TDP1 cell CPT,ELG1 repair inh,IL1B secr inh
CCC(=O)Oc1ccc(C/C(=N\O)c2ccc(O)cc2O)o1,?,?,18µM*,?,?,-2
COc1ccc(C(=O)C2CCCN(C(=O)/C=C/c3ccccn3)C2)c(C)c1 (stereo unspecified),12%,11%,?,-4%,4%,13
O=C(Nc1ccccc1Cl)c1cc(C2CCCCN2C(=O)c2cccs2)on1 (stereo unspecified),-27%,-1%,?,29µM*,.,22
O=[N+]([O-])c1cc(CN2CCCCCC2)ccc1O,16%,12%,-11%,6%,1%,12
COc1cc(CNc2ncnc3c2ncn3[C@H]2CN(Cc3ccc(C(=O)O)cc3)C[C@@H](CO)O2)cc(OC)c1OC,?,22%,10%,1%,.,61
CC(C)Oc1cccc(C(=O)Nc2ccc(Br)cc2F)c1,-8%,-2%,16µM*,?,?,-22
Cc1noc(C)c1COC(=O)c1ccccc1Sc1ccccc1C#N,-28%,-6%,?,26µM*,23µM*,-20
O=C(Cn1nnc(-c2ccccc2)n1)N/N=C/c1cccc([N+](=O)[O-])c1,7%,-10%,-9%,-10%,0%,28
O=C(NCc1ccc(F)cc1F)[C@@H]1CCCN1C(=O)[C@@H]1CCCN1C(=O)c1ccc(Cl)cc1,1%,3%,?,?,.,12
COC(=O)c1[nH]nc(C(=O)OC(C)(C)C)c1-c1ccccc1,-1%,8%,13µM*,16µM*,-18%,44
Cc1cc(C)nc(NC(=O)c2ccc(COc3ccccc3Cl)cc2)c1,?,-21%,26µM*,18µM*,0%,-62*
COc1ccc(OC)c(CN2C(=O)c3ccccc3C2c2nnnn2C2CCCC2)c1 (stereo unspecified),16%,1%,16µM*,?,.,35
O=C(c1ccc2c(c1)N(Cc1ccccc1F)C(=O)c1ccccc1S2(=O)=O)N1CCCC1,1%,1%,23µM*,?,1%,10
O=C(CCCN1C(=O)/C(=C/c2cccs2)SC1=S)NNC(=O)c1ccc(F)cc1,-16%,-18%,?,26µM*,-2%,0
CCC(CC)NC(=O)CSc1ccc(S(=O)(=O)N2CCCCC2)cn1,0%,0%,?,?,14%,-4
Cc1c(NC(=O)C(C)N2C(=O)C3CCCCC3C2=O)c(=O)n(-c2ccccc2)n1C (stereo unspecified),12%,8%,-2%,2%,-2%,29
COc1ccc(NC(=S)N2CCN(Cc3ccccc3)CC2)cc1,2%,3%,?,4%,7%,6
Cc1ccc(CN2CCc3nc(N4CCN(c5ccccc5F)CC4)ncc3C2)s1,.,.,1%,-9%,.,.
C/C(N)=C(/C#N)C(=O)COC(=O)c1cccc(O)c1,7%,11%,-2%,-22%,?,-54*
Cc1cc(N2CCN(C(C(=O)NC3CCCC3)c3ccc(F)cc3)CC2)c2ccccc2n1 (stereo unspecified),?,?,?,18µM*,.,-2
COCCNC(=O)CN1C(=O)/C(=C/c2ccccc2)Oc2ccc(C(C)(C)C)cc21,-1%,12%,?,?,?,-53*
COc1ccc(S(=O)(=O)c2c(O)cc(C)c(NS(=O)(=O)c3ccccc3)c2C)cc1,-8%,-22%,-23%,?,-4%,-2
O=c1oc2ccccc2n1CSc1nc2ccccc2s1,-3%,-4%,13µM*,-27%,?,32
COc1cccc(C(=O)Oc2c(Br)cc(Br)cc2/C=N/NC(=O)c2cc(C)[nH]n2)c1,?,?,9.2µM*,6.5µM*,?,86
CCOC(=O)c1c(/N=C/N(C)C)sc(/C=N/Nc2ccccc2)c1-c1ccccc1Cl,?,-26%,?,-15%,21µM*,0
SMILES,HT1080 IDH1KD tx,HT1080-NT tox,DT40 TDP1 no CPT,TDP1 cell CPT,ELG1 repair inh,IL1B secr inh
Cc1cc(C)c(S(=O)(=O)Nc2ccc(-c3ccc(N4CCCCC4)nn3)cc2)cc1C,.,.,18µM*,8.2µM*,.,.
O=C(/C=C/c1cccs1)NC(=S)Nc1ccccc1,26%,25%,?,?,?,-62*
COc1ccc(CCN(C)CC(=O)Nc2cc(C)nc3ccccc23)cc1OC,-10%,15%,?,?,?,30
CC(=O)Oc1ccccc1C(=O)OCCN=C1NS(=O)(=O)c2ccccc21,-10%,-15%,?,-4%,-1%,6
CCOc1ccc(-n2c(=O)c3sc4ccccc4c3n(Cc3cccc(C)c3)c2=O)cc1,.,.,-29%,1%,.,.
COCCCNc1ccn2nc(-c3ccc(OCCN4CCOCC4)cc3)cc2n1,21%,15%,12µM*,?,.,-23
CCC(Cn1nnc2ccccc2c1=O)NC(=O)Nc1cccc(Cl)c1 (stereo unspecified),.,.,?,-19%,.,.
CNC(=O)N1c2ccccc2CCc2ccccc21,-1%,2%,?,-23%,-2%,3
COc1ccccc1CNC(=O)CCNS(=O)(=O)/C=C/c1ccc(C)cc1,3%,3%,-15%,-8%,-4%,-55*
N#Cc1cccc(NC(=O)N2CCC3(CC2)CCN(C(=O)c2cnccn2)CC3)c1,.,.,-2%,-4%,.,.
Cc1cc(N2CCOCC2)nc(-c2ccccc2O)n1,-4%,1%,?,?,?,?
O=C(NCc1ccccc1)c1cccc(COc2cc(Cl)ccc2Cl)c1,-21%,-8%,?,-10%,?,-9
Cc1cc(-n2c(C)cc(C(=O)COc3ccc(Cl)cc3C(N)=O)c2C)no1,6%,0%,?,?,?,48
CCC(C)NC(=O)c1sc2nc(C)c(C(=O)Nc3ccc(Cl)cc3)c(-c3ccc(Br)cc3)c2c1N (stereo unspecified),.,.,21µM*,?,.,.
O=C1CCCCC(=O)[C@H](O)C[C@H](COCc2ccccc2)O1,22%,12%,0%,-13%,.,25
